Results as given in the supplement of paper PMC6555819.

Tests used:
Assay in all cases: PBM binding z-score (relative to random genomic background probes); higher = stronger binding; sequences stand for … in GC…GCGATTGACAGCGTAGAATGAAGG
[1] = system: FXR:RXRa (NR concentration 270 nM, RXRa partner concentration 90 nM)
Method in brief: (§1)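 Ligand-free nuclear receptor dimers were bound for 1 h to custom Agilent 4×180K protein-binding microarrays. Detection used antibodies against each partner (one per run). Binding z-scores rest on regression-normalized fluorescence, with random background probes as the reference.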

[2] = system: LXRa:RXRa (NR concentration 270 nM, RXRa partner concentration 90 nM)
Method in brief: as §1

[3] = system: LXRa homodimer (NR concentration 270 nM)
Method in brief: as §1

[4] = system: LXRb:RXRa (NR concentration 270 nM, RXRa partner concentration 90 nM)
Method in brief: as §1

[5] = system: LXRb homodimer (NR concentration 270 nM)
Method in brief: as §1

[6] = system: PPARa:RXRa (NR concentration 270 nM, RXRa partner concentration 90 nM)
Method in brief: as §1

[7] = system: PPARg:RXRa (NR concentration 180 nM, RXRa partner concentration 90 nM)
Method in brief: as §1

[8] = system: PPARg:RXRa 270nM:90nM, anti-RXR (NR concentration 270 nM, RXRa partner concentration 90 nM)
Method in brief: as §1

[9] = system: PPARg:RXRa 30nM:10nM, anti-RXR (NR concentration 30 nM, RXRa partner concentration 10 nM)
Method in brief: as §1

[10] = system: PPARg:RXRa 90nM:30nM, anti-RXR (NR concentration 90 nM, RXRa partner concentration 30 nM)
Method in brief: as §1

Row | Sequence | PBM binding z-score [1] | PBM binding z-score [2] | PBM binding z-score [3] | PBM binding z-score [4] | PBM binding z-score [5] | PBM binding z-score [6] | PBM binding z-score [7] | PBM binding z-score [8] | PBM binding z-score [9] | PBM binding z-score [10]
1 | GGCACGAGGGCAAAGTTGATAGCATCTGTCGACG | 1.44 | 1.01 | -0.378 | 0.776 | -0.874 | 3.29 | 6.13 | 6.24 | 4.26 | 6.86
2 | CCTTACGGGTCACTGACACGTTATAGCATTTGGA | 5.87 | 3.87 | 0.355 | 3.38 | 0.0224 | 5.4 | 4.48 | 4.55 | 1.45 | 3.25
3 | CCTACTGGGCCATCAGGTCATTGGTATCAACGTT | 1.47 | 1.25 | 1.08 | 1.78 | -0.424 | 2.91 | 2.98 | 3.68 | 1.17 | 2.79
4 | GGAAGGAGGGCATTCGAGTTGATAGCATGGCGAT | 1.31 | 1.78 | 0.199 | 0.866 | 0.337 | 1.46 | 0.926 | 1.07 | -0.0182 | 0.639
5 | ATCTCTAGGTAAAGTTCAGTGAGAGATCGATAGA | 1.25 | 1.82 | 1.42 | 0.981 | 0.57 | 2.42 | 3.37 | 3.95 | 2.06 | 3.46
6 | GATACAGGGTCAAGGCTAGAGTACGCGTATTGAT | 6.01 | 4.13 | 0.107 | 3.78 | 0.158 | 5.61 | 5.73 | 5.61 | 2.19 | 4.21
7 | CCTTACGGGTCAAGGATATAGCACGGGTGGTACG | 4.77 | 2.96 | 0.0404 | 2.45 | -0.392 | 4.52 | 3.82 | 3.92 | 1.14 | 2.66
8 | GGAACGCGGGCAAAGTTGATAGCATCTGTCGACG | -0.48 | -0.465 | -0.736 | -0.893 | -0.943 | 1.67 | 2.51 | 4.63 | 1.85 | 4.06
9 | TCTTTTAGATCAATAGAGGTTAAGAAAGTGCGCT | 1.13 | 4.04 | 0.769 | 2.06 | 0.963 | 2.16 | 0.209 | 2.08 | 3.57 | 2.92
10 | TCGAGTAGGTTAGTCGGGGCATTCAACCAACATA | 0.19 | 0.112 | 0.0145 | 0.776 | -0.298 | 0.929 | 0.00295 | 1.16 | 1.41 | 1.11
11 | TCATATAGGTAAAGGTGAAGGTCGAACGATATGA | 1.28 | 1.29 | -0.098 | 1.57 | 0.0286 | 3.41 | 4.01 | 4.29 | 4.42 | 4.54
12 | CGTCCAAGGTCAGCAGGGCAGTGAAAGCGACGTG | 5.27 | 3.24 | -0.203 | 2.34 | -0.623 | 4.47 | 3.08 | 3.74 | 0.535 | 2.52
13 | GCTATTAGTTGAAAGGGCAGCCGAATGATTCTCG | 0.117 | 0.132 | -0.239 | 0.0989 | -0.467 | 1.69 | 1.92 | 3.53 | 1.46 | 3.05
14 | GCTCGGAGGACAAGGTCAGAGGTTTGTCCGTAGA | 1.77 | 1.52 | -0.501 | 1.28 | -0.78 | 2.39 | 1.75 | 2.59 | 0.214 | 2.08
15 | CCGACTGGGGCAGAAATGTTACCATACCATCCGG | -0.183 | -0.371 | -0.171 | -0.528 | -0.781 | -0.385 | 0.729 | -0.0813 | -0.351 | -0.433
16 | CGTTACGGGTCACTGACAGGTTATAGCATTTGGA | 5.82 | 4.13 | 0.216 | 3.8 | -0.201 | 5.54 | 4.6 | 4.21 | 1.79 | 3.39
17 | CCTACTCGGCCACGAAAGGTCATTGATTCAGTGA | 3.82 | 5.15 | 5.64 | 4.28 | 0.938 | 4.36 | 1.93 | 3.43 | 1.33 | 2.24
18 | CCAGACAGGTGAAAGGCAACTCAGTCTGGTACGC | -0.102 | 0.0112 | -0.327 | 0.0509 | -0.597 | 1.7 | 2.49 | 3.2 | 1.12 | 2.8
19 | TAGCCTAGGTCATGGGCCAGTCTACCACGCGAAC | 4.36 | 3.2 | 0.0919 | 2.04 | -0.312 | 4 | 3.34 | 3.49 | 0.699 | 2.48

Row | Sequence | PBM binding z-score [1] | PBM binding z-score [2] | PBM binding z-score [3] | PBM binding z-score [4] | PBM binding z-score [5] | PBM binding z-score [6] | PBM binding z-score [7] | PBM binding z-score [8] | PBM binding z-score [9] | PBM binding z-score [10]
20 | AGAACGAGGGCAATGCGTTGATAGCACGGGTGGC | 0.0853 | 0.264 | -0.517 | -0.19 | -0.678 | 1.3 | 1.36 | 0.671 | -0.109 | 0.215
21 | CCTTACGGGACACGAGGTTATAGCACGACGAGCG | 0.657 | 0.725 | 0.391 | 0.535 | -0.204 | 1.27 | 1.38 | 0.573 | 0.0152 | 0.477
22 | ACTAGCAGGCTAAGTTTGGGTCACTCAAACAAAG | -0.0373 | -0.132 | -0.315 | 0.424 | -0.557 | 1.28 | -0.0855 | 0.315 | -0.575 | -0.155
23 | CCAGACAGGTGAGACGGTAACTCAGCCTCGATTA | -0.078 | -0.00881 | 0.268 | -0.263 | -0.377 | 0.144 | 0.367 | 0.232 | -0.249 | -0.285
24 | TCTTGTCGATCAAAGGTTAAGAAAGCCGAAGCCT | 1.41 | 1.95 | 0.175 | 1.9 | 0.245 | 3.76 | 5.79 | 6.32 | 5.47 | 6.64
25 | ACTATTAGTTGAGACGAGGTCAACCGATAGGTTG | 3.42 | 3.7 | 2.01 | 3.53 | 0.73 | 4.15 | 1.97 | 2.35 | 0.821 | 1.85
26 | CGCACGAGGGCATGAGTTGATAGCAAATGCCGAT | 0.564 | 0.295 | -0.626 | 0.0671 | -0.764 | 1.1 | 0.947 | 0.583 | -0.123 | 0.22
27 | GATACAGGGTCACGGCCAGAGTACGCGTATTGAT | 7.54 | 5.1 | -0.0336 | 4.33 | -0.171 | 6.26 | 8.33 | 7.43 | 3.93 | 6.41
28 | TAGCCTAGGTCATTGGGCGAGTATAGTACGCATC | 4.55 | 3.24 | 0.459 | 2.06 | 0.053 | 3.51 | 2.65 | 2.83 | 0.405 | 1.8
29 | CCGAGTAGGGTATGGGGCATTCAGGCAACGGTGA | -0.164 | -0.318 | -0.305 | 0.261 | -0.00353 | 1.14 | 2.09 | 3.6 | 1.5 | 3.18
30 | TCATATAGGTAAACAGGTGAAAGACCGTAAGTTA | 0.974 | 0.774 | 0.26 | 0.571 | -0.084 | 2.47 | 3.45 | 3.63 | 4.12 | 4.03
31 | AGTCAACGTTCATCTAGGTAACGTAAGATATGCT | -0.27 | -0.156 | -0.154 | -0.204 | -0.325 | 0.365 | 0.767 | 0.288 | 0.292 | 0.234
32 | CCTATTAGTTGACCATAAGGGGAACCGAAGCTCG | 0.142 | 0.366 | 0.327 | 0.217 | 0.84 | 0.0558 | 0.299 | 0.112 | -0.0773 | 0.104
33 | GCAGACAGGTGAAACGCATGTAACTCAGGGTGGC | -0.379 | -0.173 | -0.544 | -0.265 | -1.29 | 0.825 | 0.841 | -0.0772 | -0.653 | -0.344
34 | ATCTCTAGGTAACAAGTTCAGTGACAGAGAGGAC | 0.767 | 0.889 | 0.72 | 0.57 | 0.85 | 1.52 | 1.61 | 2.21 | 0.948 | 1.88
35 | TAGCCTAGGTCATTGGCCCAGTATAGTACGCATC | 4.84 | 3.9 | 1.34 | 2.45 | -0.219 | 3.53 | 2.1 | 2.32 | 0.439 | 1.49
36 | CTGCCTAGGTCAGGGCCAGTATAGGAGGAACGTT | 1.28 | 1.01 | -0.475 | 0.634 | -1.25 | 1.88 | 0.668 | 0.916 | -0.35 | 0.272
37 | ACTAGTTGGTCAGCTGAGGTCACAGACAATTCGG | 2.95 | 3.29 | 1.84 | 3.27 | 0.184 | 3.71 | 1.72 | 2.16 | 0.454 | 1.43
